# Measurements reported in PubChem BioAssay.
# Test system: Sam68 (KHDRBS1)
# Assay: compounds binding KHDRBS1 protein – biochemical, small-molecule microarray, 635 nm fluorescence, primary screen (AID 1125);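 also: score merges 667 nm channel intensity with signal to noise over triplicate slides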
# Conditions: higher = more signal
row,SMILES,composite z-score
1,O=C1C2C=CC(C(O)C=Cc3ccc([N+](=O)[O-])cc3)N(n3cnnc3)C2C(=O)N1Cc1ccccc1 (centres undefined),1.19
2,O=C1O[C@H](c2ccccc2)[C@H](c2ccccc2)N2[C@H]1[C@@H](C(=O)NC[C@H](O)c1ccccc1)[C@]1(C(=O)Nc3ccc(C#CC4=CCCCC4)cc31)[C@H]2c1ccccc1OCCO,1.32
3,O=C1NC(=O)C2C1C=CC(C(O)c1ccc(I)cc1)N2Nc1ccc(Cl)cc1Cl (centres undefined),1.22
4,CC(C)CCC[C@@H](C)[C@H]1CC[C@@]2(C)C3=C(CC[C@]12C)[C@@]1(C)CC[C@H](OC(=O)c2ccc(C(F)(F)F)nc2)C(C)(C)C1CC3 (some centres undefined),0.42
5,CC(C)(C)OC(=O)CC[C@]1(C(=O)NCCN2CCOCC2)COC(c2ccc(OCCCO)cc2)=N1,1.28
6,CN1C(=O)C2C=CC(C(O)c3ccccc3)N(N3CCCCC3)C2C1=O (centres undefined),1.02
7,CC[C@@H]1C=C(C(=O)O)[C@H](c2cccc3ccccc23)N1S(=O)(=O)c1ccc(C)cc1,1.05
8,C=CCNC(=O)[C@H]1[C@@H]2C(=O)O[C@@H](c3ccccc3)[C@@H](c3ccccc3)N2[C@@H](c2ccc(OCCO)cc2)[C@]12C(=O)Nc1ccc(C#CCC(C(=O)OC)C(=O)OC)cc12,1.3
9,C=CCN1Cc2ccccc2[C@@H]2OC(c3ccc(OCCCO)cc3)=N[C@]2(CCS(=O)(=O)c2ccccc2)C1=O,1.3
10,C[N+](C)(C)CCCC[C@@H]1NC(=O)[C@H]2C[C@@H](C(=O)NCCCCCCNC(=O)CS)[C@@H](c3ccc(O)cc3)N2C1=O,-0.611
11,CC(=O)Nc1cc(Br)ccc1C(=O)NCc1ccccc1,0.494
12,O=C1C2C=CC(C(O)c3ccc4c(c3)OCO4)N(Nc3ccc([N+](=O)[O-])cc3)C2C(=O)N1c1ccccc1 (centres undefined),0.597
13,COc1ccc(C(O)C2C=CC3C(=O)N(C)C(=O)C3N2N(c2ccccc2)c2ccccc2)c2ccccc12 (centres undefined),-0.481
14,COc1cc2c(cc1O)C=[N+](Cc1cc3c(cc1Br)OCO3)CC2,-0.54

# Test system: Chordin-like protein 2 (CHRDL2)
# Assay: compounds binding chordin-like 2 – biochemical, small-molecule microarray, 635 nm fluorescence, primary screen (AID 1126);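 also: printed compound slides probed with Chrdl2 protein at 4 µg/mL for 1 h at 4 C; score merges 667 nm emission intensity with signal to noise over three replicate slides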
# Conditions: fluorescence 635 nm, higher = more signal
row,SMILES,composite z-score
1,CC(C)N1CC=CC23O[C@@H]4C=CCOC(=O)[C@@H]4[C@H]2C(=O)N(CCCCCO)[C@@H]3C1=O (some centres undefined),-0.574
2,[N-]=[N+]=Nc1ccccc1C[C@@]1(C(=O)N2CCCCC2)N=C(c2ccc(OCCCO)cc2)O[C@@H]1c1ccccc1,-0.687
3,OCC1C=C(/C=C/c2ccccc2)CN1Cc1ccccc1Br (centres undefined),0.402
4,C=CC[C@@]1(C(=O)N2CCCCC2)N=C(c2ccc(OCCCO)cc2)O[C@@H]1c1ccccc1N=[N+]=[N-],-0.294
5,CO[C@H]1O[C@H](CO)[C@@H](OC(=O)Nc2ccc(Oc3ccccc3)cc2)[C@H](OC(=O)Nc2ccc3c(c2)OCO3)[C@@H]1OC(=O)Nc1ccc2c(c1)OCO2,0.335
6,COCCOC(=O)N1C(=O)[C@@]2(c3ccccc31)[C@H](C(=O)N1CCc3cc(OC)c(OC)cc3C1)[C@H]1C(=O)O[C@H](c3ccccc3)[C@H](c3ccccc3)N1[C@@H]2c1ccc(O)cc1,0.628
7,CCCCC(=C=CC[C@@H](O)c1cccc(OCCO)c1)C[C@@H](O)c1ccccn1,0.263
8,CCOC(=O)C[C@H]1[C@H](OC(=O)c2cc3ccccc3oc2=O)[C@@H](NC(=O)CC(C)C)c2cc(OCCCO)ccc2N1C(=O)c1ccccc1,0.202
9,CC(C)(C)OC(=O)CC[C@@]1(C(=O)N2CCCCC2)N=C(c2ccc(OCCCO)cc2)O[C@@H]1c1ccccc1,-0.409
10,Cc1ccc(S(=O)(=O)N2C[C@@H](C(=O)O)[C@H](Sc3ccccc3)C[C@H]2c2ccccc2)cc1,-0.75
11,O=C1[C@H]2C=C(Br)[C@H](C[C@@H]2OCCCCCCO)[C@@]12CO2,0.0547
12,COc1ccc(C(=O)Nc2cccc(CN3C(=O)[C@]4(O[C@H](CCn5cc(CCO)nn5)[C@@H]([Si](C)(C)c5ccc(OC)cc5)[C@@H]4C)c4ccccc43)c2)cc1,0.306
13,C=C[C@H](C)[C@@H](OC(=O)Nc1ccc(SC)cc1)c1ccc(O)c2ccccc12,1.13
14,COCCOC(=O)N1C(=O)[C@@]2(c3cc(C#CC4(O)CCCCCC4)ccc31)[C@H](C(=O)Nc1nc3ccccc3s1)[C@H]1C(=O)O[C@H](c3ccccc3)[C@H](c3ccccc3)N1[C@@H]2c1ccccc1OCCO,-0.0036
15,C=CCC(OC(C)=O)[C@@H]1[C@@H](N(Cc2ccc(-c3ccccc3)cc2)C(=O)Cc2ccc(F)cc2)c2cc(OCCCO)ccc2N1C(=O)c1ccc2ccccc2c1 (some centres undefined),-0.132
